This is an account of results in PubChem BioAssay.

Results filed as inconclusive are left out. Active and inactive are the calls of the source.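 The calls were made as follows, unless noted: active = percent response above 42, roughly 3 SD of non-fluorescent test compounds; inactive = the rest.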

Test [1] in a line: yeast TOR pathway RPL19A-GFP modulators, primary screen, cell-based, S. cerevisiae, multiplex flow cytometry (AID 1862; in the data active = percent of DMSO control GFP below about 86%;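 also: lower values mimic rapamycin by blocking the RPL19A rise seen in DMSO cells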). As to conditions: S. cerevisiae RPL19A-GFP strain, flow cytometry fluorescence, 3 h; at 10 µM; stronger effect = lower value.
Test [2] can be described thus: modulators of MEP2-GFP levels in yeast, primary screen, S. cerevisiae, multiplex flow cytometry (AID 1867;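 active = GFP response, as percent of the DMSO control, above the screen-wide mean plus 3 SD, about 139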;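 also: median GFP channel fluorescence of barcode-gated MEP2-GFP cells measured by flow cytometry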). Particulars: S. cerevisiae MEP2-GFP strain, 3 h, at 10 µM, stronger effect = higher value, 100% means same as DMSO wells.
Test [3] can be described thus: modulators of CIT2-GFP expression in yeast, primary screen, S. cerevisiae, GFP fusion, multiplex flow cytometry (AID 1870;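 active = percent response above a set limit, the screen-wide mean plus 3 SD, cut at about 130% in these data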;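 also: barcoded CIT2-GFP strain pooled with four other GFP strains with rapamycin as positive control; median GFP fluorescence per well over plate mean of DMSO wells so 100% = DMSO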). As to conditions: 3 h, at 10 µM, stronger effect = higher value. In general terms: A flow cytometer gives signals particle by particle.
A short description of test [4]: modulators of LAP4-GFP expression in yeast, primary screen, S. cerevisiae, multiplex flow cytometry (AID 1873;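 active = GFP signal, as percent of the solvent control, above the screen mean plus 3 SD, about 149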). Particulars: 3 h, at 10 µM, stronger effect = higher value.
Test [5] in a line: modulators of AGP1-GFP expression in yeast TOR pathway, primary screen, cell-based, multiplex flow cytometry, S. cerevisiae (AID 1887;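 active = GFP signal above the screen-wide mean plus 3 SD, that is over about 124.5% of the solvent control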;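 also: AGP1-GFP fusion strain of S. cerevisiae within a five-strain barcoded multiplex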). As to conditions: 3 h, at 10 µM, stronger effect = higher value.
Test [6] in a line: inhibitors of CD8+ T cell-vesicle binding, pilot screen, LFA-1/ICAM-1 modulator project, MLPCN validation set, flow cytometry (AID 2523;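 active = response below a set limit, under 55% cells CD8-positive and vesicle-bound, and CD8 cells' 90th-percentile brightness under 279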;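 as to vesicle binding response: mean PE anti-B7-1 fluorescence of CD8+ cells relative to row control; 100% = QL9-loaded vesicles with DMSO vehicle in the same plate row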). As to conditions: 2C mouse CD8+ T cells, at 7 µM, stronger effect = lower value; double positive events: measured here: CD8+/vesicle+ event percentage.
In test [7] the target is Integrin beta-1 (Homo sapiens) + Integrin alpha-4 (Homo sapiens) (UniProt P13612+P05556). Description: inhibition of HUTS-21 binding to VLA-4, pilot screen, VLA-4 allosteric modulator project, U937 cells, HUTS-21 mAb, flow cytometry, validation set (AID 2674;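 active = inhibition above 50%, about 3 SD of the validation set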;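 also: antibody binding induced by the VLA-4 ligand LDV present at three times its Kd; 0% = LDV ligand with antibody and no compound and 100% = antibody without LDV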). As to conditions: HUTS-21 LIBS mAb binding, at 6.7 µM, stronger effect = higher value, binding induced by LDV ligand.
Chain of Integrin beta-1 (Homo sapiens) + Integrin alpha-4 (Homo sapiens) (P05556 whole entry, looked up): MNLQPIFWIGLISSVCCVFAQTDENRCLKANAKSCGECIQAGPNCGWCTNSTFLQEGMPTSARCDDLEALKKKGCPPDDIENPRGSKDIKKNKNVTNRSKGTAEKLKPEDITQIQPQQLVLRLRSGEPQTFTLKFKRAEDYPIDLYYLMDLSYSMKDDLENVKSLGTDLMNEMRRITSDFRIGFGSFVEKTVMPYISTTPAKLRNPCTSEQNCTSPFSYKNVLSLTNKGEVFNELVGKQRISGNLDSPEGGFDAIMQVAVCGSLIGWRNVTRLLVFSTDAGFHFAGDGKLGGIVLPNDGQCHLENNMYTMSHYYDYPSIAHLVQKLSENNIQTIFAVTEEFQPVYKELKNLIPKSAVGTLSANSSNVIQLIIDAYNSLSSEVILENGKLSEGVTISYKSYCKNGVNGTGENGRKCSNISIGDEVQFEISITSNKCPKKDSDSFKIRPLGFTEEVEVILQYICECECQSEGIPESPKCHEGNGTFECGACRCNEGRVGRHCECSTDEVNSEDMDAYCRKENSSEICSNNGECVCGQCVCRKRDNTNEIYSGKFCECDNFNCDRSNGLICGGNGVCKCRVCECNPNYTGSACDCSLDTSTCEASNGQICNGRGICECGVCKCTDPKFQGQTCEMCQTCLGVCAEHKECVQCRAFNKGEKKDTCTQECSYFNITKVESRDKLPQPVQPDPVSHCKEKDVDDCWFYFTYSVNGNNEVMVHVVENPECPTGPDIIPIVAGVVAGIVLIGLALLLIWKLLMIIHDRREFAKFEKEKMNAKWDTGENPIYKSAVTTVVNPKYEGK
Chain of Integrin beta-1 (Homo sapiens) + Integrin alpha-4 (Homo sapiens) (P13612 whole entry, looked up): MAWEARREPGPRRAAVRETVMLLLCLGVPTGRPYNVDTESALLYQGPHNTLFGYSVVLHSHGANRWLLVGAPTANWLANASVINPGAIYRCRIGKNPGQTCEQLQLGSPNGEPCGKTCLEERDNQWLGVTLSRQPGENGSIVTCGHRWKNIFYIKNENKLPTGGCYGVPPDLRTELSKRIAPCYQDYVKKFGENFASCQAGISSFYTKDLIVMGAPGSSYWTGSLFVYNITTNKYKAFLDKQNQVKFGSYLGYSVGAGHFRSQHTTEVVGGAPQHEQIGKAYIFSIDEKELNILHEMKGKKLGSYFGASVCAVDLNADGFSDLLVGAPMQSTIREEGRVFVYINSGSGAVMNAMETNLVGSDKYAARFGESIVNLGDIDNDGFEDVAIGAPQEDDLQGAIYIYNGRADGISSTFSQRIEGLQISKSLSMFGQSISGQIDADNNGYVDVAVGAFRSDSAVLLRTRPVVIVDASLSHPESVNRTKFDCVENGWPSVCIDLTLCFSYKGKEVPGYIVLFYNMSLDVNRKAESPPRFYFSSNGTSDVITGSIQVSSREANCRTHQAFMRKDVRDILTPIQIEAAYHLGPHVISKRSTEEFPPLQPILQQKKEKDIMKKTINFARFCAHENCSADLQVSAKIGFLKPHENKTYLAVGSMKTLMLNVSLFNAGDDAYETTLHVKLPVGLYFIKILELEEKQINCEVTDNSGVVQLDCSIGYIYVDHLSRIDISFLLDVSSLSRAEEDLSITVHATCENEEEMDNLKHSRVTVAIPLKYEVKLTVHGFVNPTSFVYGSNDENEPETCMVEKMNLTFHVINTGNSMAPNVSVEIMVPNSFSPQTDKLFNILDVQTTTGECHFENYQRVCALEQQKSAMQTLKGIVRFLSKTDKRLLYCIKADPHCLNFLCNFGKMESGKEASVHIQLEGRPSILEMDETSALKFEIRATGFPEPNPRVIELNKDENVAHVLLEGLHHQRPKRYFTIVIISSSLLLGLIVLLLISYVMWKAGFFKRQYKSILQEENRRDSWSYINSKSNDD
Test [8] can be described thus: superoxide lowering in aged yeast cells, pilot screen, validation compound set (AID 2706;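 active = superoxide response below 65% of plate, a cut near 3 SD across the whole screen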;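 also: yeast exposed to compound for one week at 30 degrees C before staining; 100% = mean of all compound wells on the same plate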). Particulars: S. cerevisiae aging, superoxide DHE fluorescence; at 10 µM; stronger effect = lower value.
The target of test [9] is Beta-adrenergic receptor kinase 1 (Homo sapiens) (UniProt P25098). The test is described as follows: GRK2 binders displacing RNA aptamer, biochemical, validation, human GRK2, bead flow cytometry (AID 488806;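 active = aptamer binding inhibition above 30%, about 3 SD of noise from non-fluorescent compounds; inactive = inhibition at or below 30%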). As to conditions: bead-bound GRK2, FAM-aptamer displacement, at 10 µM, stronger effect = higher value.
Chain of Beta-adrenergic receptor kinase 1 (Homo sapiens) (P25098 whole entry, looked up): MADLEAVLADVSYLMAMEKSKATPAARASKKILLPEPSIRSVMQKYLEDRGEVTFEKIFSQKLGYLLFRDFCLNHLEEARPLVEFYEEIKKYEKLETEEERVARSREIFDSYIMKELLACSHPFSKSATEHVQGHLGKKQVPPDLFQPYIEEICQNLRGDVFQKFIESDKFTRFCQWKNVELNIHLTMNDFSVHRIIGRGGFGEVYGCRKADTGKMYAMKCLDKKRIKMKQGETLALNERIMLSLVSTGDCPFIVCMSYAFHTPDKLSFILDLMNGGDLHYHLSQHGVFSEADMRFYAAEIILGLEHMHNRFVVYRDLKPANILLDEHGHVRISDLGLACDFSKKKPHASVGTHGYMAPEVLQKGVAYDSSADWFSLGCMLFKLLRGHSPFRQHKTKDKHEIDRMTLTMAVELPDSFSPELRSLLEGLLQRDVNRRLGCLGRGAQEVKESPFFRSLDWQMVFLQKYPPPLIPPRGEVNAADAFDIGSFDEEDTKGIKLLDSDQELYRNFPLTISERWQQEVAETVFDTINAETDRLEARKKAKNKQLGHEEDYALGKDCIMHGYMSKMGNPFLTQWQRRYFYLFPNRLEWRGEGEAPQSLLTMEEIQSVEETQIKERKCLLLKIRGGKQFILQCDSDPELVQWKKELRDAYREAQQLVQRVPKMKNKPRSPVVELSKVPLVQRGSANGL
In test [10] the target is Beta-2 adrenergic receptor (Homo sapiens) (UniProt P07550). Description: beta2AR agonists driving receptor internalization, pilot screen, cell-based, FAP fluorogen, flow cytometry, validation set (AID 504459).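 Also: agonist-driven loss of surface beta2AR via internalization measured by FAP dye flow cytometry.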 As to conditions: Am2.2-beta2AR cells, FAP surface receptor flow cytometry; at 10 µM; stronger effect = higher value.
Chain of Beta-2 adrenergic receptor (Homo sapiens) (P07550 whole entry, looked up): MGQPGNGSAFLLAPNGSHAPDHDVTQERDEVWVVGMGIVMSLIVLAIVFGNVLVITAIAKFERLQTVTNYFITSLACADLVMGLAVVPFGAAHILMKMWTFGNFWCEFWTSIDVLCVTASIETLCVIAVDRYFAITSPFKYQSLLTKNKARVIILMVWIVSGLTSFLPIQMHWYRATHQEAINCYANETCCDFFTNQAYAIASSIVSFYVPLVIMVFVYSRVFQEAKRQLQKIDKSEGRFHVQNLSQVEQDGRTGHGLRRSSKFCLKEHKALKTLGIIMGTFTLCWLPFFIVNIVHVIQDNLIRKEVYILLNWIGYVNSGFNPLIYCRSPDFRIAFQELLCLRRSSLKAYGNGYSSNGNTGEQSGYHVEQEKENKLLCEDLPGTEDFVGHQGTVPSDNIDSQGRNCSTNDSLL
Test [11] deals with AP-2 complex subunit beta (Homo sapiens) (UniProt P63010). Description: inhibitors of arrestin peptide binding to AP2, pilot screen, biochemical, validation set, GST-AP2 beads, flow cytometry (AID 504541;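 active = inhibition above 54%, about 3 SD of non-fluorescent compounds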;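 also: AP2 carries R879A mutation and is captured from E. coli lysate; bead-bound FITC arrestin peptide fluorescence measuring arrestin peptide binding to AP2; 0% = DMSO wells and 100% = excess unlabeled arrestin peptide control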). Particulars: FITC arrestin peptide, at 10 µM, stronger effect = higher value, AP2 beta2 appendage fragment, R879A mutant.
Chain of AP-2 complex subunit beta (Homo sapiens) (P63010 whole entry, looked up, the tested form may be a part, one chain of several): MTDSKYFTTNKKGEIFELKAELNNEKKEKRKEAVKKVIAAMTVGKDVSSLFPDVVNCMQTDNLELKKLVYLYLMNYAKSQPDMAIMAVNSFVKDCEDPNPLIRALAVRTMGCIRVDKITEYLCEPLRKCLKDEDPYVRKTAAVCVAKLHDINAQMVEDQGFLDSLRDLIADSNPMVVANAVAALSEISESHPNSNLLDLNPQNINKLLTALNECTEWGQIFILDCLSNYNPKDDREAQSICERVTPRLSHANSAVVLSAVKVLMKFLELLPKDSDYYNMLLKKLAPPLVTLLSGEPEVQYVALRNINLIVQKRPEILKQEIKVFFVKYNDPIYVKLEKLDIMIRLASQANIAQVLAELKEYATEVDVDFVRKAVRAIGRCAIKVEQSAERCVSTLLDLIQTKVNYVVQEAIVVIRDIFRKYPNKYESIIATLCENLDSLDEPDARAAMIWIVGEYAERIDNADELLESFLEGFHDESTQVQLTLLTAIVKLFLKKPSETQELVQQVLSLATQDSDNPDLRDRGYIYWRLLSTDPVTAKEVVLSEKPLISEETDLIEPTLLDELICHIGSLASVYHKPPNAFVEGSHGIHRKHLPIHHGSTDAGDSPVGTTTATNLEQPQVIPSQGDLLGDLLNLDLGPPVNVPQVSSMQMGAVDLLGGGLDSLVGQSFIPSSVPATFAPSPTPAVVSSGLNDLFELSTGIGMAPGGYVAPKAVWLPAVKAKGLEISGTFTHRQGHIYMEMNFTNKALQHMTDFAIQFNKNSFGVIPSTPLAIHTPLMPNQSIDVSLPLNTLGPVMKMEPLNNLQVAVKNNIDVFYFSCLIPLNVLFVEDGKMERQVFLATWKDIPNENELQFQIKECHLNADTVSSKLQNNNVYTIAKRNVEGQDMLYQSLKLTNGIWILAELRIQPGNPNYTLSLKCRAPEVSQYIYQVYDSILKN
A short description of test [12]: yeast V-ATPase proton transport modulators, S. cerevisiae, pHLuorin, HTS validation (AID 504600; in the data active = response above about 15%;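 also: plate controls were DMSO for no effect and reference compound for full effect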). Particulars: S. cerevisiae pHLuorin cytosolic pH, at 10 µM, stronger effect = higher value.
In test [13] the test system is anti-desmoglein-3 scFv antibody binding to human DSG3. The test is described as follows: inhibitors of anti-DSG3 scFv binding to DSG3, pilot screen, biochemical, validation compound set, bead-based, flow cytometry (AID 588368;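 active = binding below the plate cutoff, the plate median minus 3 SD, with a reading above zero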;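 also: signal is the median channel fluorescence of bead-bound GFP antibody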). As to conditions: Protein G beads, DSG3-Fc, scFv-GFP binding, at 10 µM, stronger effect = lower value.
A short description of test [14]: inhibitors of fungal efflux pumps CDR1, CDR2, MDR1, pilot screen, validation compound set, multiplex, phenotypic (AID 588506;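 active = efflux inhibition above 0.42, the validation set average plus 4 SD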;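 also: Nile Red retained in cells so higher fluorescence means more efflux inhibition; 0 = negative control wells and 1 = enniatin B 25 µM full block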). As to conditions: S. cerevisiae pump-expressing triplex, Nile Red efflux flow cytometry; at 10 µM; stronger effect = higher value; the pumps come from Candida albicans.
The target in test [15] is ATP-binding cassette sub-family B member 6 (Homo sapiens) (UniProt Q9NP58). The test is described as follows: ABCB6 transporter inhibitors, pilot screen, K562-ABCB6 cells, flow cytometry, validation set (AID 588550;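 active = inhibition above the screen-wide mean plus 3 SD, about 51%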;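 also: 0% = DMSO wells and 100% = benzethonium chloride 70 µM positive control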). Particulars: K562-ABCB6 porphyrin accumulation, 1 h, at 10 µM, stronger effect = higher value.
Chain of ATP-binding cassette sub-family B member 6 (Homo sapiens) (Q9NP58 whole entry, looked up): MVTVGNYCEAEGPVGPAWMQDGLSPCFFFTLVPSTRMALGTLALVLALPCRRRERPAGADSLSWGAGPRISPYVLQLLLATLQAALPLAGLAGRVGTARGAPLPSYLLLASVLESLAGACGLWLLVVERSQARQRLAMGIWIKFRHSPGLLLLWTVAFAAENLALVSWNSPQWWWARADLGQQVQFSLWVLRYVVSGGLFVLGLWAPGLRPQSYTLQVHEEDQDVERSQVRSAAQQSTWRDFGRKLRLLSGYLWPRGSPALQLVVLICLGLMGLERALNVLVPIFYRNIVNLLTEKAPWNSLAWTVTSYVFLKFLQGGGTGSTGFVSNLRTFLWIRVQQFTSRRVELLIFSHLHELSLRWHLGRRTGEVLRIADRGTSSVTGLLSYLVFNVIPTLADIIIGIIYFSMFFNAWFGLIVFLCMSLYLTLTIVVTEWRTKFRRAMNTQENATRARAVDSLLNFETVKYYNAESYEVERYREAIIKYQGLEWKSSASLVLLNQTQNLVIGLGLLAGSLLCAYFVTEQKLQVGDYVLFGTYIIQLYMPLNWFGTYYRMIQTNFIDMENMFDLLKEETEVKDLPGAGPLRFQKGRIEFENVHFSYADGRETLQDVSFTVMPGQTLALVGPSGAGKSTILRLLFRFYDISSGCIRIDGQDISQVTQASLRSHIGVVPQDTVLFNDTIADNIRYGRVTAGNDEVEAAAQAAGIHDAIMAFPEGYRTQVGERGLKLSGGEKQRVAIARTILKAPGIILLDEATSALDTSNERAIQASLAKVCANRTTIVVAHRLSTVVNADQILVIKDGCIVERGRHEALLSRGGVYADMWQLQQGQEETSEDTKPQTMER
A short description of test [16]: promoters of myeloid differentiation in arrested cells, primary screen, cell-based, GFP/MAC1 double positive, flow cytometry, validation set (AID 588685;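 active = differentiation response of at least 50%, scaled between solvent and reference control, from cells with both markers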;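 also: compound exposure lasts four days before antibody staining and flow analysis; 0% = DMSO wells and 100% = 5 µM fulvestrant positive control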). As to conditions: ER-HoxA9 marrow cells, stronger effect = higher value, normalized: vehicle 0, fulvestrant 100.

Broadly, the inhibition is the relative decrease from the control value, in per cent. In the case of `CC(=O)c1c(C)c(C)c2n1CCn1c(C)ccc1-2`, in test [1], the percent of DMSO control GFP was 105% (inactive). Further, the values for the GFP response vs DMSO in [2] and in test [4] were 107% (inactive) and 121% (inactive), respectively. The percent response of DMSO control in [3] was 93.1% (inactive). Also, the GFP response, % of DMSO in test [5] was 107% (inactive). The compound also returned a double positive events in test [6] of 60.2%. Besides, the vesicle binding response in test [6] was 141% (inactive). Moreover, the figures for the inhibition in test [7], in test [11] and in test [15] were -36.9% (inactive), 6.32% (inactive) and -18% (inactive), respectively. Also, the superoxide response (% of plate) in [8] is 99.4% (inactive). In addition, in [9], the aptamer binding inhibition is 0% (inactive). The values for the response in test [10] and in [12] were -22.4% (inactive) and -6.83% (inactive), respectively. The binding (% of control) in test [13] is 116% (inactive). In addition, the efflux inhibition (fraction of control) in [14] is -0.09 (inactive). Moreover, the differentiation response in [16] was -5.97% (inactive).
In the case of `CCCN1CCC(NC(=O)Nc2ccc(Br)cc2)CC1`, the percent of DMSO control GFP in [1] is 104% (inactive). Moreover, the GFP response vs DMSO in test [2] was 110% (inactive); in test [4], 92.7% (inactive). In [3], the percent response of DMSO control was 102% (inactive). Further, the GFP response, % of DMSO in test [5] is 102% (inactive). In addition, the double positive events in [6] is 63.2%. Also, in test [6], the vesicle binding response is 96.6% (inactive). In addition, the results for the inhibition in test [7], in [11] and in test [15] were -0.45% (inactive), -13.3% (inactive) and 16% (inactive), respectively. Also, the superoxide response (% of plate) in test [8] was 94.7% (inactive). Moreover, the aptamer binding inhibition in [9] is -5% (inactive). Further, the figures for the response in [10] and in test [12] were 1.9% (inactive) and 1.92% (inactive), respectively. For the same compound, in [13], the binding (% of control) is 96.8% (inactive). In [14], the efflux inhibition (fraction of control) is -0.23 (inactive). Also, the differentiation response in test [16] is 13.9% (inactive).
For the compound `CN1CCN(CC/C=C2/c3ccccc3Sc3ccc(S(=O)(=O)N(C)C)cc32)CC1`, the percent of DMSO control GFP in test [1] is 102% (inactive). In addition, the GFP response vs DMSO in test [2] and in [4] was 109% (inactive) in each case. For the same compound, the percent response of DMSO control in [3] was 94.5% (inactive). Moreover, the GFP response, % of DMSO in [5] was 94.8% (inactive). The double positive events in test [6] worked out at 68.4%. Besides, the vesicle binding response in test [6] was 202% (inactive). The inhibition in test [7] is 23% (inactive); in test [11] it was -4.59% (inactive); in [15] it was 28% (inactive). Moreover, in [8], the superoxide response (% of plate) is 86% (inactive). In addition, the aptamer binding inhibition in [9] is 4% (inactive). In addition, the response in [10] is -1.99% (inactive); in [12] it was 11% (inactive). Moreover, in [13], the binding (% of control) is 84.3% (inactive). In addition, the efflux inhibition (fraction of control) in [14] is 0.02 (inactive). Also, in test [16], the differentiation response was -13.3% (inactive).
`O=C(CCCN1C(=O)/C(=C\c2cccc(Br)c2)SC1=S)Nc1cccnc1`: the percent of DMSO control GFP in test [1] is 94.2% (inactive). Moreover, the results for the GFP response vs DMSO in [2] and in [4] were 104% (inactive) and 120% (inactive), respectively. The percent response of DMSO control in [3] was 95.8% (inactive). The GFP response, % of DMSO in [5] is 95.8% (inactive). Moreover, in test [6], the double positive events was 57.4%. Further, in [6], the vesicle binding response was 211% (inactive). In addition, the inhibition in test [7] was 2.3% (inactive); in test [11], -4.08% (inactive); in test [15], 5% (inactive). Besides, the superoxide response (% of plate) in test [8] was 98.5% (inactive). Besides, the aptamer binding inhibition in test [9] is 2% (inactive). Moreover, the response in [10] was 10.2% (inactive); in test [12], -5.34% (inactive). Further, the binding (% of control) in test [13] was 101% (inactive). For the same compound, in test [14], the efflux inhibition (fraction of control) was 0.01 (inactive). Further, the differentiation response in [16] was -12% (inactive).
